The values below come from PubChem BioAssay AID411 (National Center for Advancing Translational Sciences (NCATS), 2006).

In all, about 72,000 compounds went through this assay and about 1,600 (2.2%) were called active. Many of the other results were omitted from the sample, so actives are more common in it than they were. Values without a mark were called inactive. The call rests on the fitted dose curve; in most records, active means well fitted inhibition curve with a large enough effect; inconclusive means small, poorly fitted or top-dose-only effect; inactive means flat fitted curve, though single readings scatter.
On the % scale 0 is the no-effect control and ±100 the full control effect; potency means the concentration at half of the fitted maximal effect.

Sequence of Luciferin 4-monooxygenase (Photinus pyralis) (P08659 whole entry, looked up): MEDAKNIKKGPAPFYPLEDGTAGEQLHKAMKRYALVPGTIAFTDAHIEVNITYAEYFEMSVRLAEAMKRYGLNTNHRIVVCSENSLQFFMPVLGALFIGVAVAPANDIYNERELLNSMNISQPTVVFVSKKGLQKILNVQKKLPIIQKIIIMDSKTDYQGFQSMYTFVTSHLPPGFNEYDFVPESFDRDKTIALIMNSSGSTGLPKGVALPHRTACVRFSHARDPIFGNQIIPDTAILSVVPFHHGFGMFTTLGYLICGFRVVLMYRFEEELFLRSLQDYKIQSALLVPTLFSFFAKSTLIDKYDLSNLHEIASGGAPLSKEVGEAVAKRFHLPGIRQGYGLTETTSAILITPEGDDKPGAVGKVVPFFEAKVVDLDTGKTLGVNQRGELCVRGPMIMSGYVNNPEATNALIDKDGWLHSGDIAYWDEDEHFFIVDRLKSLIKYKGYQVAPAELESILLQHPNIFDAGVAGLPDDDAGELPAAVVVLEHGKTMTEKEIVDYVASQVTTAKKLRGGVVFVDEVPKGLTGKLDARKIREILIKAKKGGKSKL

The assay addresses Luciferin 4-monooxygenase (Photinus pyralis) (UniProt P08659). Briefly: qHTS Assay for Inhibitors of Firefly Luciferase. Further: nearly all actives have a fitted effect of over 40% in size. The settings on record: purified firefly luciferase, luminescence, 8 min; series mostly up to 57.1 µM; activity change, negative = inhibition: at the top concentration. In short, it runs like this: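 Luminescence read-out after 8 min at room temperature; enzyme reaction used luciferin plus 10 uM ATP (linear range) in imidazole buffer pH 7.2 with KCl, MgCl2, Tween 20 and BSA. Each sample was run as a titration.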
In general terms: qHTS replaces the single test concentration by a dilution series.
`Cn1c(=NC(=O)CSCC(=O)N2CCOCC2)sc2ccccc21`: the “activity change, negative = inhibition” value is 0.14%.
On to `O=C(Nc1ccc2c(c1)OCCO2)C1CCCN(c2ncccn2)C1` (configuration not stated), for which the Potency was 10 µM (active).
On to `COc1ccccc1C(=O)n1nc(-c2ccccc2)nc1N`, for which the “activity change, negative = inhibition” value is 0.0179%.
Regarding `CN(C)/C=C1/C(=O)Nc2ccccc21`, the “activity change, negative = inhibition” value is 0.13%.
`CCc1nc2ccccc2n(CCOCCOCCn2c(=O)c(CC)nc3ccccc32)c1=O`: the “activity change, negative = inhibition” value was 3.93%.
Turning to `Cc1cccc(NC(=O)COc2ccc(Br)cc2C)n1`, the Potency is 10 µM (active).
In the case of `CCOC(=O)C1C(=O)C=C(c2ccc(OC)cc2)CC1c1ccco1` (configuration not stated), the Potency was 25.1 µM (active).
Take `CCOC(=O)c1cc2sccc2n1Cc1ccc(C#N)cc1`: the “activity change, negative = inhibition” value was 0.824%.
On to `Cn1c(=NC(=O)CSCC(=O)N2CCCCC2)sc2ccccc21`, for which the “activity change, negative = inhibition” value is 1.33%.
The same measure, in the same setting: the value for `COc1ccc2[nH]c3c(=O)n(Cc4ccco4)cnc3c2c1` was -4.13%.
Still for that read-out and setting: the value for `CCCCc1cc(=O)oc2cc(C)cc(OCc3nn[nH]n3)c12` was 3.09%; that for `COc1cc(-c2nc(-c3ccncc3)no2)cc(OC)c1OC` was -4.91%; that for `COc1ccc(CCNC(=O)c2ccco2)cc1` was -4.8%.
Take `CC1CCC(NS(=O)(=O)c2ccc3c(c2)n(C)c(=O)c(=O)n3C)CC1` (configuration not stated): the “activity change, negative = inhibition” value is 0.852%.
The same measure, in the same setting: the value for `Cc1cnc(NC(=O)CSc2nnc(-c3ccc(Cl)cc3Cl)n2N)s1` was -5.3%.
`Cc1c(S(=O)(=O)O)ccc(N=Nc2c(O)c(C(=O)O)cc3ccccc23)c1Cl`: the activity change, negative = inhibition is -2.84% [at 11.4 µM].
`CCOc1cc(C)c(Cl)cc1S(=O)(=O)n1nnc2ccccc21`: the “activity change, negative = inhibition” value was 1.16%.
Take `Cc1cc(C)n2nc(C(=O)Oc3ccc4c(c3)OCO4)nc2n1`: the “activity change, negative = inhibition” value was 1.51%.
The same measure, in the same setting: the same measure for `COCCNc1ncnc2ccc(-c3cccnc3)cc12`: -1.48% [at 2.29 µM].
Regarding `O=C(NCCc1ccc2c(c1)OCCO2)c1cc2ccccc2o1`, the “activity change, negative = inhibition” value was -1.17%.
Still for that read-out and setting: the same measure for `COc1ccc(CCn2c(NCCCN3CCOCC3)nc3c2c(=O)[nH]c(=O)n3C)cc1`: -0.55%; for `O=C(Nc1ccccc1C(F)(F)F)c1cc(-c2ccc(O)cc2)on1`: -4.79%.
`Cc1cccc(NC(=O)COc2ccccc2C)n1`: the “activity change, negative = inhibition” value was -11.8%.
Consider `O=C(Nc1ccncc1)c1c(F)cccc1F`, for which the “activity change, negative = inhibition” value was -1.11%.
`O=C(Nc1ccc(NC(=O)c2cccs2)cn1)c1ccco1`: the Potency is 5.01 µM (active).
In the case of `CC(C)=CCC/C(C)=C/CO/N=C1/C[C@@H](O)[C@@H](O)[C@@H]2[C@@H]3C(=O)N(C(C)(C)C)C(=O)[C@H]3CC[C@H]12`, the “activity change, negative = inhibition” value is 0.109% [at 11.4 µM].
Regarding `CCN1C(=O)/C(=C2\SC(N3CCCCC3)=NC2=O)c2ccccc21`, the Potency is 6.31 µM (active).
Consider `O=c1oc2cc(O)ccc2cc1-c1ccc(F)cc1`, for which the “activity change, negative = inhibition” value is 4.51%.
For the compound `Cc1cc(C)c2c(c1)cc(C)c1nnc(SCC(=O)Nc3cc(C)on3)n12`, the “activity change, negative = inhibition” value was -0.208%.
As to `CC(C)(C)NC(=O)c1cc(NC(=O)c2ccco2)cc(NC(=O)c2ccco2)c1`, the Potency result was “inactive”.
In the case of `CC1CCCN(c2ccc(C(=O)NCCc3ccccc3)cn2)C1` (configuration not stated), the Potency is 15.8 µM (active).
For `O=C(NCc1cccnc1)c1cn(-c2ccccc2)nc1-c1cccs1`, the Potency was 10 µM (active).
For `CN1C(=O)c2ccccc2C(C(=O)NCCCN2CCCC2)C1c1c[nH]c2ccccc12` (configuration not stated), the “activity change, negative = inhibition” value was 1.89%.
Turning to `COC(=O)c1sc(NC(=O)c2csc3c2CCCC3)nc1C`, the Potency was 10 µM (active).
Consider `Cc1nc(SCC(=O)Nc2cc(C)on2)c2c(C)c(C)sc2n1`, for which the “activity change, negative = inhibition” value is 1.36%.
Still for that read-out and setting: the value for `COC(=O)[C@@H]1CC[C@H](C)[C@@H](c2ccc(C)cc2)N1C(=O)c1ccc(/C=N\OC[C@@H](O)COCc2ccco2)cc1` was -0.535% [at 11.4 µM].
As for `CCN1C(=O)c2cccc3c(N)ccc1c23`, the “activity change, negative = inhibition” value is -8.81%.
In the case of `O=S(=O)(Nc1ccccn1)c1ccc(Oc2ccccc2)cc1`, the “activity change, negative = inhibition” value is -1.02%.
As to `O=C(O)c1ccc(C(=O)O)c2c(C(=O)O)ccc(C(=O)O)c12`, the activity change, negative = inhibition was -2.88% [at 11.4 µM].
Regarding `Cn1c(=NC(=O)c2cnccn2)sc2ccccc21`, the Potency was 12.6 µM (active).
Turning to `O=C1c2cccnc2C(Nc2ccc(S(=O)(=O)N3CCCCCC3)cc2)N1Cc1ccccc1` (configuration not stated), the “activity change, negative = inhibition” value was -2.25%.
Turning to `CCCn1c(SCC(=O)Nc2c(C)cccc2C)nnc1C(C)C`, the “activity change, negative = inhibition” value is 1.85%.
For `Cc1nc2cc(S(=O)(=O)C(F)(F)F)ccc2s1`, the “activity change, negative = inhibition” value is 4.06%.
Turning to `CCC(=O)Oc1cccc(C(=O)Nc2ccc(-c3nnc(-c4ccco4)o3)cc2)c1`, the “activity change, negative = inhibition” value was -6.47%.
On to `COC(=O)c1ccc2c(=O)n(CC3CCCO3)c(=S)[nH]c2c1` (configuration not stated), for which the “activity change, negative = inhibition” value was -0.889%.
Consider `Cc1ccc(OCC(=O)Nc2ccc(-c3nnc(-c4ccco4)o3)cc2)cc1`, for which the “activity change, negative = inhibition” value is 0.889%.
`O=C(c1ccco1)N1CCC[C@@]2(CCN(Cc3nccs3)C2)C1`: the “activity change, negative = inhibition” value is 2.02% [at 11.4 µM].
As for `ClC(Cl)(Cl)C(N1CCN(c2ccccc2)CC1)N1CCN(c2ccccc2)CC1`, the “activity change, negative = inhibition” value is 2.2% [at 11.4 µM].
On to `O=C(c1ccc2c(c1)OCCO2)C1CCN(S(=O)(=O)c2cccc(F)c2)CC1`, for which the “activity change, negative = inhibition” value was 0.966%.
On the same count and under the same terms, the same measure for `CCCCN(C)C(=O)C1CCN(Cc2ccccn2)CC1`: -0.416%.
As for `CCCC(=O)N1c2ccc(-c3csc(N)n3)cc2CC1C` (configuration not stated), the Potency was 12.6 µM (active).
Regarding `COC(=O)c1sccc1NC(=O)c1csc2c1CCCC2`, the “activity change, negative = inhibition” value was -1.4%.
Turning to `COc1ccc(C(=O)Nc2nncs2)c(OC)c1`, the “activity change, negative = inhibition” value is -26.7%.
For the compound `CCn1nc(C(=O)OCC(=O)N2c3ccccc3CC2C)c2ccccc2c1=O` (configuration not stated), the “activity change, negative = inhibition” value was -32.8%.
Same read-out and setting: the value for `CC(=O)Cc1nsc(NC(=O)c2csc3c2CCCC3)n1` was -7.41%.
In the case of `CC(C)(C)c1ccc(C(=O)CSc2ncn[nH]2)cc1`, the Potency is 15.8 µM (active).
As to `COc1ccc2[nH]c3ccc(OC)cc3c2c1`, the Potency was 20 µM (active).
On to `CCOc1ccc(N2C(=O)CC(N(O)c3ccccc3)C2=O)cc1` (configuration not stated), for which the “activity change, negative = inhibition” value is 0.494%.
Consider `CCOc1ccc(-c2nnn(CC(=O)N3CCN(c4ccc(F)cc4)CC3)n2)cc1OCC`, for which the “activity change, negative = inhibition” value is 1.81%.
On to `CN(c1ccccc1)c1ccc(/C=c2\s/c(=C(/C#N)C(=O)C(C)(C)C)n(Cc3ccco3)c2=O)cc1`, for which the “activity change, negative = inhibition” value was -5.79%.
On to `CCOc1nc(-c2ccc(OC)cc2)ccc1-c1noc(-c2cc(OC)c(OC)c(OC)c2)n1`, for which the “activity change, negative = inhibition” value is 1.4%.
Still for that read-out and setting: the same measure for `COC(=O)c1cn(C)c2ccc(S(=O)(=O)N3CC(C)CC(C)C3)cc2c1=O` (configuration not stated): 2.46%.
Consider `c1ccc2[nH]c(-c3nc4ccccc4[nH]3)nc2c1`, for which the Potency was 2.51 µM (active).
Turning to `Cc1ccsc1C(=O)OCC(=O)c1cc(C)n(CC2CCCO2)c1C` (configuration not stated), the Potency is 1 µM (active).
Consider `Cc1ccsc1C(=O)OCC(=O)c1cc2ccccc2o1`, for which the “activity change, negative = inhibition” value was -16.8%.
On to `O=C(c1cn(-c2ccccc2)nc1-c1cccnc1)N1CCCCC1`, for which the “activity change, negative = inhibition” value was -2.89%.
Consider `COC(=O)CNS(=O)(=O)c1ccc(Cc2ccc(S(=O)(=O)NCC(=O)OC)cc2)cc1`, for which the “activity change, negative = inhibition” value is 2.65%.
